From the supplement of paper PMC10681739

Legend:
ETS1 [1] = molecular target: T1, ETS1 (UniProt P14921); assay: ETS1 binding intensity (PBM fluorescence), ETS1 alone (arbitrary fluorescence units); higher = stronger binding; settings: ETS1 concentration 1 nM; RUNX1 concentration 0 nM
T1 sequence: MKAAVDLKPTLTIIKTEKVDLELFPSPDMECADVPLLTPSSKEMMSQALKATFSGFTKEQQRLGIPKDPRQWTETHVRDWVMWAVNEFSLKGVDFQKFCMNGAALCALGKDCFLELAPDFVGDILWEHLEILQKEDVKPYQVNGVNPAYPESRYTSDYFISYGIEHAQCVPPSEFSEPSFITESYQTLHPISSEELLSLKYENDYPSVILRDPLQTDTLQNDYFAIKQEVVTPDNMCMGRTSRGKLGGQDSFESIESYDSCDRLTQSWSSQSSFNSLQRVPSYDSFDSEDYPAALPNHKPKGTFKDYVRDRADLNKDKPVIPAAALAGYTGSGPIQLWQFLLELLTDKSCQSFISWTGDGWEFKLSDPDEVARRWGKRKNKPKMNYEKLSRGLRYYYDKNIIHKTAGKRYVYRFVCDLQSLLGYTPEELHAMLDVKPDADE

RUNX1 [2] = molecular target: RUNX1 (UniProt Q01196); assay: RUNX1 binding intensity (PBM fluorescence), RUNX1 alone (arbitrary fluorescence units); higher = stronger binding; settings: RUNX1 concentration 2 nM; ETS1 concentration 0 nM
Description: (§1)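 Cooperative gcPBM on 36-bp genomic probes with neighbouring ETS1 and RUNX1 sites. Recombinant human RUNX1 (2 nM) was incubated alone or with ETS1 (25 nM) and detected with anti-RUNX1 antibody plus Alexa488 secondary. Values are medians over 4 replicate spots; the RUNX1+ETS1 data were normalised to the RUNX1-only data. The probes sit in constant array flanks that are not printed.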

ETS1 [3] = molecular target: T1, ETS1; assay: ETS1 binding intensity (PBM fluorescence) in presence of RUNX1, normalised to ETS1-only experiment (arbitrary fluorescence units); higher = stronger binding; settings: ETS1 concentration 1 nM; RUNX1 concentration 25 nM
RUNX1 [4] = molecular target: RUNX1 (UniProt Q01196); assay: RUNX1 binding intensity (PBM fluorescence) in presence of ETS1, normalised to RUNX1-only experiment (arbitrary fluorescence units); higher = stronger binding; settings: RUNX1 concentration 2 nM; ETS1 concentration 25 nM
Description: as §1
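For RUNX1 binding intensity (PBM fluorescence) in presence of ETS1, normalised to RUNX1-only experiment in this document: Full-length recombinant human ETS1 or RUNX1 bound to double-stranded 36-bp genomic probes on microarrays, detected by protein-specific primary antibody and Alexa488 secondary, spot fluorescence as median of four replicate spots.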
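For RUNX1 binding intensity (PBM fluorescence), RUNX1 alone in this document: Full-length recombinant human RUNX1 bound to double-stranded 36-bp genomic probes on a high-density microarray, scored as Alexa488 fluorescence per spot via anti-RUNX1 antibody, median of four replicate spots.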

Sequence of RUNX1 (Q01196 whole entry): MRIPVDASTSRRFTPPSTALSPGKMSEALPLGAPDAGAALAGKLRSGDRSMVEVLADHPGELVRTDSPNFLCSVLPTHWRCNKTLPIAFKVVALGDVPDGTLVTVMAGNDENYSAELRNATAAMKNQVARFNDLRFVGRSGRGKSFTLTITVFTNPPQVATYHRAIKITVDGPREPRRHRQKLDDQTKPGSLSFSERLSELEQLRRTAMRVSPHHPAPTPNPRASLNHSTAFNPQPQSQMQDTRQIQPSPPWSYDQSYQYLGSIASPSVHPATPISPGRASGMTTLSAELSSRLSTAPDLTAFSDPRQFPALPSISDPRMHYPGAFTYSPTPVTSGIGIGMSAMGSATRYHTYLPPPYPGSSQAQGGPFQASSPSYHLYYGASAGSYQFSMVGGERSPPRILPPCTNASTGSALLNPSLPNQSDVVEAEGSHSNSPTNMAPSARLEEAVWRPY

| Sequence | ETS1 binding intensity (ETS1 [1]) | RUNX1 binding intensity (RUNX1 [2]) | ETS1 binding intensity (ETS1 [3]) | RUNX1 binding intensity (RUNX1 [4]) |
| --- | --- | --- | --- | --- |
| AGCACAAACCCAGGATGTGGTAAATGAAATGAAAAA | 1260 | 858 | 5210 | 1460 |
| TCTGATGTGCCTTCTTCCTGACCACAGCAACTACTA | 392 | 1250 | 511 | 1270 |
| TCCGGAAGTGGCACTGATGGGCGCCTGCGGCGGGGG | 2720 | 758 | 5500 | 1030 |
| CTCAGCTCCGCGGAAGTTGCGGTAAGTGGAGCTTTG | 962 | 2210 | 8730 | 5790 |
| AGAGCAACAGGATGCAAATAACCACAAGCAAGAATA | 920 | 1160 | 4180 | 3320 |
| TCCAGGATGTGGGATGCCGTGCTGTACCGCATGTCA | 498 | 652 | 1030 | 1160 |
| AAGAACCTAGAGGATGTGTGGTTTTATGTGCAGGGT | 710 | 914 | 1830 | 1150 |
| CCTCACTAACATCCTGTTGAGGTGTCCCACAAACCA | 1110 | 801 | 1090 | 1490 |
| CTAACCCTGCTTCCTCTTAGTGGTTTCCCCCAACCT | 616 | 1620 | 793 | 3220 |
| ATCTCCACATCCTCCCCATCGACCGCATGGTTTACC | 439 | 1970 | 653 | 3450 |
| GACTGCACTTCCTCTGCTTCGAGGTCGGTGGTTAGC | 535 | 874 | 653 | 1450 |
| CACGGAGCCACTTCCGGCGGCTGTGGGCGCAAAACC | 3620 | 752 | 4210 | 3120 |
| GGTCCCCCCGGTTCCGGCGCGGTTGAGGCCTTCGGT | 683 | 758 | 676 | 1170 |
| CAGGGCACCTCCTACTTCCCCCCGCAGATAACTACC | 875 | 999 | 1010 | 906 |
| GGGTGCTTCCTATAAACAATGACTCATTACCGCACT | 425 | 920 | 474 | 976 |
| GCTCATTTATGCATCCTGTGGTCTGTGTGTGTTTCG | 569 | 984 | 831 | 1390 |
| ATTTTTCCTTCCTTCTCCCGTCCCCGCAGAGTGCAA | 507 | 1540 | 465 | 1520 |
| CCCCTCTCTCCCACTTCCTGTGGTCTCAGTCTTTGT | 3360 | 1500 | 4840 | 4960 |
| AGCTGCTGTTTTCCGGCTGCGGCACTGGATGAAGGA | 498 | 711 | 422 | 1350 |
| AGGCTTCCTGTTTTATCTCGTGTGTGTGGTGCACCA | 547 | 970 | 565 | 2120 |

| Sequence | ETS1 binding intensity (ETS1 [1]) | RUNX1 binding intensity (RUNX1 [2]) | ETS1 binding intensity (ETS1 [3]) | RUNX1 binding intensity (RUNX1 [4]) |
| --- | --- | --- | --- | --- |
| ATAAACAGGAAGCTGAGTATGTGACCACAGACATTC | 1670 | 840 | 5200 | 1630 |
| GCGGGGCGCAGGAAGCGGGGCGAAACCACTGTTGGC | 1040 | 753 | 1550 | 1010 |
| CTCACAACTCGCGTCCGGCGGAGACCACAATTCCCG | 412 | 863 | 530 | 1230 |
| ACCATCCTGTAGTCTGTTAAGTGAGCAACCGCATTA | 447 | 1130 | 948 | 1900 |
| GTGGAAAGGAAATGTGTCATCTGTGGTTTGGTTTTA | 645 | 1060 | 2110 | 1410 |
| TGCGCCGCGGAACCCGGAAGTGGTCACGGAGCTCGG | 10600 | 766 | 23400 | 3970 |
| AGGGAGCCCTCCATTTCCTGCCCACATTTGTCACCT | 2360 | 1240 | 2060 | 2260 |
| GGTAAAGCAACAGGATGTGGGTGTCTGACTTACAAT | 4330 | 700 | 6760 | 1790 |
| GGAGGCGGAAGTGGAGGTTGTTGTGGCTCCGAGGGC | 1940 | 727 | 1950 | 1100 |
| GCTGCAGCAGGCGGGAAGTCTGCGGTTCGCGGGCTC | 622 | 1150 | 6590 | 1830 |
| ACACAGAGAGTGAGAGGAAGTGGTTTAGAGATGAGA | 2440 | 769 | 3210 | 1050 |
| CCCTGGACGGGAAGCGGCGGCCAGATCCGCAAGCCC | 584 | 808 | 747 | 940 |
| CCTCCCTGAGGGGGAAGTGGTTTTTGAGTCTGAGTC | 579 | 859 | 1190 | 1020 |
| GGTCCGGATGTATAAAGCGCGGCCCCCTGCGGGGAG | 910 | 732 | 1020 | 997 |
| TCAGGGGAGCGAGCAGGAAGTGGTAAGATTTGATAG | 3680 | 696 | 7210 | 1230 |
| GTTGGGTGGGGAAGTGGATGGTGGTTTTGGCAGAGG | 542 | 960 | 713 | 1210 |
| TGATGCACTTCCTGAGGGCCCGCATGTGGTAAACAC | 495 | 834 | 880 | 1480 |
| ACATTTCCTTTTGGTATTTAAAGTAACCACACAGAA | 495 | 1060 | 668 | 2120 |
| TGCATGCAACAGGAAGTGGGGTGTGGTTTGTTCTGG | 11600 | 760 | 39100 | 1890 |
| CTGTGAGGCGGAAGTGGCGGGCTCTGTGGGCGCAAG | 3860 | 703 | 8270 | 1430 |
